# From PubChem BioAssay
# Rows were chosen to be rich in hits. Some 3.8% of all compounds tested hit in one or more screens of this group.
# Jurkat NFkB inh – inhibitors of the PMA/ionomycin-induced NF-kB reporter in Jurkat cells | PMA/ionomycin-induced NF-kB luciferase reporter, luminescence | inhibition, % at 4 µM | 330,000 tested, 0.53% active | AID 435003; in the data active = inhibition above about 50%
# Gli-Sufu antag – blocks Gli-Sufu signaling in a luciferase reporter; Sufu-KO-LIGHT fibroblasts, Gli luciferase reporter luminescence; inhibition, % at 5 µM; 340,000 tested, 0.74% active; AID 588413;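 active = inhibition above about 55%, limit read from the data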;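 also: 0% = DMSO-treated cells and 100% = wells with medium but no cells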
# 697 NFkB inh – lowers PMA/ionomycin-induced NF-kB signal in 697 B cells | 697 B-cell NF-kB luciferase reporter, 16 h | 330,000 tested, 0.33% active | inhibition, % at 4 µM; in the data active = inhibition above about 35%
# Mdm2 MdmX PPI – human Mdm2/MdmX binding inhibition. 330,000 tested, 3% active. O15151+Q00987. inhibition, % at 8 µM. SaOS-2 split-luciferase Mdm2/MdmX complementation, luminescence;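 active = inhibition of at least 50% at 8 µM in the primary screen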
# Target sequence (O15151 whole entry, looked up): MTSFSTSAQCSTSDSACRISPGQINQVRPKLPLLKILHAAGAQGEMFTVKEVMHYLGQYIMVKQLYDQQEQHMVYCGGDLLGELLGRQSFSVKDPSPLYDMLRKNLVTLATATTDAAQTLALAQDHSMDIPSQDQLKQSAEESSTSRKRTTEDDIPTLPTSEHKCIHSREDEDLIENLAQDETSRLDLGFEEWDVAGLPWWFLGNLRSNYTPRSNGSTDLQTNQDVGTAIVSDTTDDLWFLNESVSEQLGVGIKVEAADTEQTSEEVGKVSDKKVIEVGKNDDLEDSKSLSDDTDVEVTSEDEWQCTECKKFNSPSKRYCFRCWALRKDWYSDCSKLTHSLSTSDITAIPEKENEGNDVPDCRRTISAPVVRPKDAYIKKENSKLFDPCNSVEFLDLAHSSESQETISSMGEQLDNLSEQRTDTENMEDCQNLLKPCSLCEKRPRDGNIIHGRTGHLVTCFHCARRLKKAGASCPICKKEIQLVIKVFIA
# Target sequence (Q00987 whole entry, looked up): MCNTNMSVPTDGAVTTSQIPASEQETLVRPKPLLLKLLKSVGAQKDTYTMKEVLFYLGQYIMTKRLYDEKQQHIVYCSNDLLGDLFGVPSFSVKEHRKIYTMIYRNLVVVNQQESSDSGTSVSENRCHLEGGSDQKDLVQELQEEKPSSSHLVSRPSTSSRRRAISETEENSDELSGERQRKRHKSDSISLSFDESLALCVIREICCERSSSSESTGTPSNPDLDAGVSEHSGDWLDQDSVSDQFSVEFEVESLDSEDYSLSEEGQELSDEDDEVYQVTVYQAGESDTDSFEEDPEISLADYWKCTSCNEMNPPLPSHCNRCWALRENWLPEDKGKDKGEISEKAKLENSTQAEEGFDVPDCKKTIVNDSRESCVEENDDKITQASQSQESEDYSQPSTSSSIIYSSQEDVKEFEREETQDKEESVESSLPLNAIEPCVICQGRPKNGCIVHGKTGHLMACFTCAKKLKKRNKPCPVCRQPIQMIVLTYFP
# Shn3 3UTR inh – reduces Shn3 3'UTR luciferase signal in osteoblasts. 360,000 tested, 0.52% active. inhibition, % at 12.5 µM. Clone20 osteoblast Shn3 3'UTR firefly luciferase, 24 h;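 active = mean inhibition of at least 75% with every replicate also reaching 75%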;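 also: 0% = median of neutral control wells and 100% = pilot-screen positive control compound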
# Mdm2 MdmX conf – human Mdm2/MdmX binding inhibition, confirmed | 10,000 tested, 55% active | shares compounds with Mdm2 MdmX PPI | inhibition, % at 8 µM | AID 489028 | luminescent assay; in the data active = inhibition above about 40%
# Full FLuc ctr – full-length luciferase inhibition in Mdm2/MdmX counter-screen; shares compounds with Mdm2 MdmX PPI; SaOS-2 full-length luciferase counterscreen, luminescence; inhibition, % at 8 µM; 6,200 tested, 77% active;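 active = mean inhibition at 8 µM reaching about 37%, which flags the compound as non-specific, limit read from the data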;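 also: p53-null SaOS-2 cells with luciferase driven by a doxycycline-inducible promoter; compound on cells about two nights before reading with doxycycline added after day one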
# * hit, by the source's call; · = not tested or not shown.
SMILES,Jurkat NFkB inh,Gli-Sufu antag,697 NFkB inh,Mdm2 MdmX PPI,Shn3 3UTR inh,Mdm2 MdmX conf,Full FLuc ctr
COc1ccc(OC)c(NC(=O)CSc2nnc(CNC(=O)c3ccccc3F)o2)c1,7,40,-2,-2,-16,·,·
Cc1ccc(NC(=O)CCN2CCN(C/C=C/c3ccccc3)CC2)cc1,-18,-12,-17,16,-12,·,·
CC1(C(=O)NCC2CCCCC2)CCN1C(=O)Cc1ccc(-c2ccccc2)cc1 (centres undefined),·,·,·,·,11,·,·
O=C(N/N=C/c1ccc([N+](=O)[O-])o1)c1cc(-c2ccncc2)nc2ccccc12,-5,30,3,62*,11,52*,44*
Cc1[nH]c2ccccc2c1C(=O)CSc1nc2ccccc2c(=O)n1CCCN1CCOCC1,5,3,9,59*,21,15,·
CC1(C)CC2(C)CC(=O)C1C(C(=O)O)C2C(=O)O (centres undefined),·,·,·,·,-11,·,·
COc1ccccc1C(c1nnnn1Cc1ccccc1)N1CCN(C2CCCC2)CC1 (centres undefined),4,3,5,5,9,·,·
CN(c1cccc(NC(=O)CN(c2ccc(C34CC5CC(CC(C5)C3)C4)cc2)S(C)(=O)=O)c1)S(C)(=O)=O,7,6,-32,76*,84,54*,78*
C[C@@]12C(=O)Nc3ccc(Cl)cc3C(=O)N1[C@H]1c3cc(Cl)ccc3OC[C@@H]1[C@@H]2c1ccccc1,0,-8,22,53*,-19,14,·
Clc1cccc(-c2ccc(-c3nc4ccccn4c3NCc3ccccc3)cc2)c1,-7,-53,-16,59*,70,-57,·
C[C@@H]1CC=C[C@H]2[C@H]1C(=O)N(Cc1ccccc1)[C@H]2c1ccoc1,1,-1,-21,5,-5,·,·
COc1ccc(S(=O)(=O)N2CCOC2CNC(=O)C(=O)NCc2ccccn2)cc1OC (centres undefined),·,·,·,·,59,·,·
O=C(Nc1ccc(Oc2c(F)c(F)c(F)c(F)c2F)cc1)OC1CCN2Cc3ccccc3N=C12 (centres undefined),12,13,-54,68*,50,29,·
Cc1ccc(C(=O)C(C(=O)/C=C/c2ccccc2)=C2SCCCS2)cc1,-1,17,-52,98*,-2,90*,54*
Cc1nc(SCC(=O)Nc2ccccc2C(F)(F)F)c2c(=O)n(C)c(=O)n(C)c2n1,2,0,-11,95*,17,2,·
FC(F)(F)c1cccc(Nc2nc(N3CCOCC3)nc(N3CCOCC3)n2)c1,4,-19,-21,38,1,·,·
COc1cc2c3c(c1)C(C)=CC(C)(C)N3C(=O)C2=O,-4,2,7,56*,-16,26,·
COc1cccc2cc(-c3cc(=O)oc4cc(C)c(OCC(C)=O)cc34)oc12,-25,-24,-10,55*,26,-14,·
COc1ccc(/C=N/NC(=O)c2[nH]nc3c2CCc2ccccc2-3)cc1OC,42,17,-11,56*,-13,68*,74*
O=C(Nc1nc2cc3c(cc2s1)OCO3)c1ccco1,·,-29,·,·,46,·,·
CCN(CC)CCNC(=O)CCc1c(C)nc2c(c(C)nn2-c2ccc(C)c(C)c2)c1C,-19,25,6,58*,-5,44*,48*
Cc1ccccc1NC(=O)Cn1nnc(-c2ccc(CN3CCC(C)CC3)cc2)n1,-9,-8,2,-3,36,·,·
Cc1c(CN(C)C)c2c(n1Cc1ccccc1)C(=O)c1ccc(Br)cc1-2,7,14,14,77*,10,61*,30
COc1ccc(C(=O)c2ccc(Cl)c([N+](=O)[O-])c2)cc1,47,-12,7,70*,24,70*,111*
CC(C)(C)OC(=O)NCCCC[C@H](NC(=O)c1[nH]cnc1C(=O)Nc1ccc(CNC(=O)OC(C)(C)C)cc1)C(=O)OC(C)(C)C,39,28,21,87*,·,47*,75*
COc1ccc(C(O)C(CN2CCOCC2)c2ccccc2)cc1F (centres undefined),-4,6,-22,-14,9,·,·
